We go through 89 molecules from PubChem BioAssay AID1671463 (Sanford-Burnham Center for Chemical Genomics, 2021).

The campaign covered roughly 370,000 compounds. About 520 (0.14%) were called active. This excerpt belongs to a sample that is enriched for actives. Unmarked numbers belong to inactive results. No stated cut-off is given here; in the data, active means activation above about 40%; inactive means the rest.

Sequence of Atrial natriuretic peptide receptor 1 (Homo sapiens) (P16066 whole entry, looked up): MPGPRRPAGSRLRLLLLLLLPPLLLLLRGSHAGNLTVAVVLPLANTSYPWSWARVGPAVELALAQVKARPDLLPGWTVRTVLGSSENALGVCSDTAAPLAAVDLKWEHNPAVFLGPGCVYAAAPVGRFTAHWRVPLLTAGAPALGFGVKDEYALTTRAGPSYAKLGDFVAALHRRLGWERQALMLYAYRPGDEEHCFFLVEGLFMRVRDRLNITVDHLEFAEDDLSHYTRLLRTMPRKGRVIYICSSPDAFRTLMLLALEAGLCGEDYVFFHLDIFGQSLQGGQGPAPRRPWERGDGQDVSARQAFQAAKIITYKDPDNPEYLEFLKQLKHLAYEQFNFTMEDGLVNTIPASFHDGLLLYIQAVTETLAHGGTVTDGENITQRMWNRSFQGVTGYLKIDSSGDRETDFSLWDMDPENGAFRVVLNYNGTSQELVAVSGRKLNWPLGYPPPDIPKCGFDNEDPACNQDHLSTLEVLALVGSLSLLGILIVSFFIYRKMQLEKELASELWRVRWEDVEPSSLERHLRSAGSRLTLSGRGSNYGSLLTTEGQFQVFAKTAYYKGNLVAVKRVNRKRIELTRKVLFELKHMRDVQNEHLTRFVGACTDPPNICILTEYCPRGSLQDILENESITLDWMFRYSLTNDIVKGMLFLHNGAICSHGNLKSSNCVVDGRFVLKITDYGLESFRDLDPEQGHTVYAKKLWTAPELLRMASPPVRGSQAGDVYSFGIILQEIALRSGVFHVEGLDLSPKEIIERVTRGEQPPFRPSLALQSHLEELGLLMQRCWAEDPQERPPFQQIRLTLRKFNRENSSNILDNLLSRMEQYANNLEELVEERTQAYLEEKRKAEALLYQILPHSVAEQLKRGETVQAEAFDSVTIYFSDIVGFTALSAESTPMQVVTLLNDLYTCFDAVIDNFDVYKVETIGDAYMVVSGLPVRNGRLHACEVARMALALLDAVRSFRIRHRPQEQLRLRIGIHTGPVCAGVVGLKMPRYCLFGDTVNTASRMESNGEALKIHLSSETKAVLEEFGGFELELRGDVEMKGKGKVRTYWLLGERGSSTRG

This assay has as its target Atrial natriuretic peptide receptor 1 (Homo sapiens) (UniProt P16066). As to the kind of experiment: GC-A stimulated cGMP production enhancers – HEK293 GC-A cells, cGMP TR-FRET, EC30 ANP, primary screen (AID 1671463). Conditions: at 10 µM, active compounds read high, 0% at EC30 ANP, 100% saturating ANP. Background: Time-resolved FRET reads energy transfer from a long-lived donor to a nearby acceptor.
As to `CC(C)=CCN1CCN(Cc2ccc(Oc3ncccn3)cc2)CC1CCO` (centres undefined), the activation is -0.64%.
To `Cc1ccsc1C1C(C#N)=C(N)OC2=C1C(=O)CC(C)(C)C2` (centres undefined) belongs 1.86%; to `CC(=O)c1c(C)[nH]c(=S)c(C#N)c1-c1ccc(F)cc1`, 5.29%; to `CC(=O)OCCN1CCCC12CCC(c1ccccc1)CC2` (centres undefined), 4.33%.
As for `C#CCOc1ccccc1/C=C1/C(=O)ON=C1C`, the activation is 25.7%.
To `O=C(CSc1nnc(-c2ccncc2)o1)NCc1ccc(Cl)cc1` belongs -2.38%; to `CC#CC[N+](C)(C)CCCCCC`, 1.8%; to `CSCCC(Nc1ccc(S(=O)(=O)N2CCOCC2)cc1[N+](=O)[O-])C(=O)OCC(=O)N(C(C)C)C(C)C` (centres undefined), 3.61%.
Next, `C=C1CCN([C@H](C(=O)NCc2cc(OC)c(OC)c(OC)c2)C(C)C)S(=O)(=O)c2ccccc21`: 4.37%.
In the case of `COc1cc(NC(=O)c2ccc(CNc3c(N4CCCC4)c(=O)c3=O)cc2)cc(OC)c1OC`, the activation was -2.1%.
Regarding `CC1(C)CC(N(Cc2ccccc2)C(=O)Cc2ccccc2)CCO1` (centres undefined), the activation is -16.2%.
`CC(C)Oc1ccc(C(CC(=O)N2CCOCC2)C(C)C)cc1` (centres undefined): the activation is -1.14%.
Next, `COc1cc(/C=C2/C(=O)ON=C2C)ccc1OCc1cccc(F)c1`: 52.6% (active); `CC(C)Oc1ccc(S(=O)(=O)N2CCOCC2)cc1NC(=O)C1CCCC1`: 0%; `O=C(CSc1nc2ccccc2n1Cc1ccccc1)NNC(=S)Nc1ccccc1`: 0.91%.
In the case of `Cc1noc(C)c1COC(=O)COc1ccc(-c2ccccc2)cc1`, the activation is 42% (active).
To `CCOc1ccccc1N1CCN(C(=S)Nc2ccc(S(N)(=O)=O)cc2)CC1` belongs 2.84%; to `O=S(=O)(c1ccc(-c2ccccc2)cc1)N1CCCC1`, 0.74%; to `COc1ccnc2c1c(=O)n(Cc1cccc(F)c1)c(=O)n2C`, 8.86%.
To `CCNC(=O)N1CCN(S(=O)(=O)c2ccc3c(c2)OCCCO3)CC1` belongs -0.67%; to `Fc1ccc2c(c1)C(c1cccnc1)=NNC(c1cccs1)=N2`, -28.1%; to `Cc1nc(-c2nnc(SCC(=O)Nc3cc(C(F)(F)F)cc(C(F)(F)F)c3)n2C)cs1`, 1.31%.
To `Cc1csc(NC(=O)C2CCCN2C(=O)OCC(C)C)n1` (centres undefined) belongs -0.58%; to `Cc1ccsc1C(=O)NCCc1ccco1`, 5.29%; to `COC(=O)c1cn(C)c2ccc(S(=O)(=O)N3CC(C)CC(C)C3)cc2c1=O` (centres undefined), -6.76%.
On to `CCCn1nnnc1NC(=O)COc1ccc(Cl)cc1C`, for which the activation was 0.54%.
For the molecule `CS(=O)(=O)c1cccc(-c2ccc3nncn3c2)c1`, the activation was 4.9%.
To `CCCCCCCCN1C(=O)[C@@H](CC(=O)NCc2ccccc2)C[C@@]2(C(=O)OC)C1=C[C@H](C(C)(C)C)O[C@@H]2C` belongs 2.65%; to `CCOC(=O)CNc1nc(Cl)nc(Nc2ccccc2)n1`, -0.38%; to `Cc1ccc(N2C(=O)C3C4C=CC(CC4)C3C2=O)cc1Cl` (centres undefined), 2.95%.
To `CCCCS(=O)c1snnc1C` (centres undefined) belongs 1.27%.
To `O=C(CN1C(=O)c2ccc([N+](=O)[O-])cc2C1=O)Nc1nnc(C2CC2)s1` belongs 5.52%; to `O=C(NCCCO)/C(=C\C=C\c1ccccc1)NC(=O)c1ccccc1Cl`, 1.06%; to `CC(C)(C)C(=O)CCN1C(=O)C2(OCCO2)c2ccccc21`, 1.22%.
Consider `Cc1nc(-c2ccc(Cl)cc2)sc1C1(C)CC(c2ccc(Br)cc2)=NO1` (centres undefined), for which the activation was -0.28%.
In the case of `O=C(Nc1ccon1)c1nc[nH]c1C(=O)NCc1ccccc1`, the activation was -0.12%.
Regarding `CCn1nc(C(=O)NNC(=O)C2CSC3(C)CCC(=O)N23)c2ccccc2c1=O` (centres undefined), the activation is -1.32%.
To `O=C(NCCCN1CCCCCC1)c1ccc(N2CCCC2=O)cc1` belongs -0.43%.
Next, `CCN(CC)C(CNC(=O)CSc1nnnn1-c1cccc(F)c1)c1ccco1` (centres undefined): 2.86%; `O=C1CN(C(=O)c2ccccc2F)C(c2ccc(F)cc2)c2cc(F)ccc2N1` (centres undefined): -11%.
To `COCCN(Cc1ccccc1)C(=O)Cc1ccc(S(=O)(=O)N2CCOCC2)s1` belongs -2.49%; to `CCOc1cc(/C=N/O)ccc1OCc1ccccc1F`, -0.44%; to `Nc1c(-c2cccc(Cl)c2)cnn1-c1cccc([N+](=O)[O-])c1`, -2.54%.
With `C[C@@H](O)c1nc2ccccc2n1N`, the activation is 1.42%.
To `O=C1C=C(c2ccnc3cc(Cl)ccc23)C[C@@H](c2ccc3c(c2)OCO3)C1` belongs 0.61%.
Next, `CCN(CC)S(=O)(=O)c1ccc(CNC(=O)CN2C(=O)NC3(CCc4ccccc43)C2=O)cc1` (centres undefined): -0.1%; `C#CCOc1ccc(/C=C2/C(=O)ON=C2C)cc1OCC`: 43.3% (active); `CC1(c2ccc3ccccc3c2)NC(=O)N(CC(N)=O)C1=O` (centres undefined): 3.94%.
In the case of `CCOC(=O)N1CCN(C(=O)CSc2nnc(-c3c[nH]c4ccccc34)n2CCOC)CC1`, the activation was -1.3%.
To `Cc1ccc(S(=O)(=O)N2CCOCC2)cc1NC(=O)CSc1nnc(N)s1` belongs -4.98%; to `O=C(NCc1ccccc1)C(c1cccnc1)N(C(=O)c1csnn1)c1ccc(F)cc1` (centres undefined), 2.49%; to `Cc1ccc(C(=O)NCC(=O)NCc2cc(=O)n(C)c(=O)n2C)cc1`, 1.88%.
Turning to `CC(=O)NC(c1cccs1)c1cc(Br)c2cccnc2c1O` (centres undefined), the activation is -1.9%.
Next, `Cc1ccc(NC(=O)CN(C)C(=O)COC(=O)C(C)(C)Oc2ccc(Cl)cc2)cc1`: -1.24%; `CCCC(C(=O)N1CCOCC1)N1C(=O)C2C3C=CC(C3)C2C1=O` (centres undefined): 2.35%; `Fc1ccc(Nc2nnns2)cc1`: 3.58%.
To `O=C(Cn1nnc(-c2ccc3c(c2)OCO3)n1)NCc1ccco1` belongs -5.64%; to `Nc1ccc(N=Nc2ccccc2Cl)c(N)n1`, 38.8%; to `C[C@H](NS(=O)(=O)c1ccc(Cl)cc1)C(=O)OCC(=O)N1CCOCC1`, 7.01%.
Next, `CC[n+]1cc(C)ccc1/C=C/c1ccc(N(C)C)cc1`: -28.2%.
As for `Cc1cccc(C(=O)Nc2ccccc2-c2nnn(CC(=O)Nc3ccc4c(c3)OCCO4)n2)c1`, the activation is -13.7%.
Next, `C/C(Cl)=C\Cn1c(Nc2cccc(C)c2)nc2c1c(=O)n(C)c(=O)n2C`: 51.1% (active); `CCOc1ccc2nc(Cl)c(C3CC(c4ccccc4)=NN3C(=O)c3cccs3)cc2c1` (centres undefined): 1.83%.
Next, `COC(=O)CN1C(=O)[C@H]2[C@@H](C3CC3)N3C(=O)CN(Cc4ccc(-c5ccccc5)cc4)C(=O)[C@@]3(Cc3ccccc3)[C@H]2C1=O`: 4.81%.
Next, `C=CCOc1ccc(/C=C2/C(=O)ON=C2C)cc1OCC`: 41% (active); `Cc1ccc(NS(=O)(=O)c2ccc(-c3coc(C)n3)cc2)c(C)c1`: 4.2%; `Cc1nc(-c2ccc(Cl)cc2)sc1C(=O)CBr`: 49.9% (active).
In the case of `CC(NC(=O)CCCC1CCCCC1)c1ccc(S(N)(=O)=O)cc1` (centres undefined), the activation is -4.53%.
To `CC12CN(NC(=O)c3ccc(Cl)cc3)C3(C#N)CC1CCC23C` (centres undefined) belongs 0.43%; to `Cn1c2ccccc2c2cc(/C=C(\NC(=O)c3ccccc3)C(=O)NCC(=O)O)ccc21`, 1.03%; to `CN1C[C@]2(C=C3CCCCC3n3c(=O)n(-c4ccccc4)c(=O)n32)N=C1NC(=O)c1ccccc1` (some centres undefined), -1.71%.
Next, `O=C(CSc1nnc(-c2ccncc2)o1)Nc1cccc(Cl)c1`: -5.53%; `CCC(=O)Nc1ccc(-c2ccc(N3CCCCC3)nn2)cc1`: 1.98%.
Next, `C/C=C/c1ccc(OCCOc2ccc(C=O)cc2OC)c(OC)c1`: 3.2%; `Cc1cccc(-n2ncc(Cl)c(Cl)c2=O)c1`: 40.6% (active); `CC1(C)CC(=O)c2cnc3nc4ccccc4n3c2C1`: 1.08%.
On to `O=S(=O)(Nc1ccc(-c2ccc(N3CCOCC3)nn2)cc1)c1cc(Cl)ccc1Cl`, for which the activation was 0.58%.
Next, `Cc1cc(C)nc(S/C=C/C(=O)c2ccccc2)n1`: 43.5% (active); `CCc1c(C)sc(NC(=O)OC)c1C(=O)N1CCOCC1`: 0.05%; `O=C(Nc1cccc(Br)c1)C1CC(=O)N(C2CCCC2)C1` (centres undefined): 0.08%.
To `O=C(COC(=O)CSc1nnc(-c2ccc(Cl)cc2)o1)Nc1cc(Cl)cc(Cl)c1` belongs 60.5% (active); to `NC(=O)C1=C[C@H](c2csc3ccccc23)C[C@H](OCc2ccc(CO)cc2)O1`, -0.65%.
Next, `Cc1ccccc1CN1CCCCC(NC(=O)c2cccc(C#N)c2)C1=O` (centres undefined): 1.67%; `C#CCCN([C@H](C(=O)OC)C(C)C)S(=O)(=O)c1ccc(F)cc1Br`: -5.17%; `COc1ccc([N+](=O)[O-])cc1NC(=O)CC1SC(=Nc2cccc(C)c2C)N(/N=C(\C)c2ccc(C)cc2)C1=O` (centres undefined): 0.41%.
`COc1ccc(N(CCC#N)S(=O)(=O)c2ccc(Cl)cc2)cc1`: the activation is -7.67%.
To `CCc1c(C)[nH]c(=S)c(C#N)c1C` belongs 2.4%; to `O=C(Nc1cc(S(=O)(=O)N2CCOCC2)ccc1OCC(F)(F)F)c1ccc(N2CCCC2=O)cc1`, -0.92%; to `[O-][n+]1c2c(nn1-c1ccc(Cl)c(Cl)c1)-c1nonc1CC2`, 9.72%.
